# The full ranking holds about 33,000 sequences; the median of “E-score (dimensionless, -0.5 to 0.5)” is about -0.058, and the highest 2% start at about 0.35. The full list was thinned out, with the highest values kept by preference.
# System: MvaT
# Assay: PBM 8-mer E-score (mean of HK and ME arrays) (E-score (dimensionless, -0.5 to 0.5)); higher = stronger relative binding preference
# Procedure: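 Protein binding microarray: GST-tagged full-length MvaT (P. aeruginosa PAO1) bound to two universal double-stranded 60-mer arrays (ME and HK), each with a constant 25-mer primer and a variable 35-mer region covering all 8-mers. The 8-mer E-score (rank-based, range -0.5 to 0.5, >0.45 = specific binding) is the mean of the two arrays.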
row,Sequence,PBM 8-mer E-score
1,ATAGTAAC,0.271
2,ACGAGGCT,-0.135
3,ATATCTAG,0.252
4,AGTATGTG,0.209
5,GGCCCCTA,-0.222
6,ATATATTG,0.446
7,CATAAGTA,0.315
8,AAAAATTT,0.298
9,GCGAGCCA,-0.16
10,AGACTTCC,-0.21
11,AGTATTAC,0.306
12,ACTGGATA,0.12
13,CATAGCGA,0.0278
14,CAATACTA,0.172
15,AAAATTTG,0.221
16,TTGGAAAA,0.114
17,ATAATCTG,0.196
18,AGTCACAT,-0.0559
19,GCCCACGA,-0.205
20,ATAAAAAT,0.293
21,AAATTATT,0.401
22,AAATAGTT,0.351
23,AAATCATG,-0.0303
24,AGAAATAT,0.356
25,AAATAAGA,0.309

row,Sequence,PBM 8-mer E-score
1,TCCTTCAA,-0.14
2,GCCCCCGC,-0.248
3,GAGTTAAC,0.254
4,AAGTAGAC,0.0778
5,CGAGTATA,0.195
6,AGTAATAT,0.418
7,AACTTTAA,0.385
8,GATTTATA,0.398
9,AGTGCTAC,-0.0841
10,GATAATAC,0.301
11,TACTTAAA,0.302
12,GTATTTGA,0.319
13,GCACATTA,0.19
14,ATAAAATC,0.193
15,ACAATATA,0.425
16,CATATACC,0.166
17,ATATTAAG,0.446
18,ATGATATC,0.131
19,GAGAGGCC,-0.32
20,TAACCTTA,0.0355
21,CAGCTTAG,-0.203
22,CCTGGTAA,-0.0325
23,TTATAAAA,0.399
24,GATAAACA,0.278
25,CTAAATGA,0.126

row,Sequence,PBM 8-mer E-score
1,CATTAACA,0.274
2,CCTCGTGA,-0.253
3,ATTTTCGA,0.0907
4,CTAAAATC,0.148
5,CTCTAATA,0.364
6,CCTAATGA,-0.254
7,AAGAAACT,0.186
8,ATTTAAGA,0.239
9,AAATTTGA,0.189
10,ATAAATGC,0.279
11,TACGTGCA,0.0131
12,AGATAATG,0.295
13,AATGTTAA,0.387
14,ATTATAAA,0.462
15,GGAGCCAC,-0.325
16,GAAAGTGA,0.135
17,AACAAATG,0.172
18,ACATAACG,0.183
19,CTGATAAC,0.136
20,AGTGGGCA,0.0126
21,AGAGGTCA,-0.266
22,GAGTTATA,0.369
23,GATATATA,0.469
24,AATTCTAG,0.157
25,AAGACAGC,0.081

row,Sequence,PBM 8-mer E-score
1,ACGTTAAA,0.256
2,ATCCCTTC,-0.172
3,AAGTAATG,0.276
4,ATATATGC,0.424
5,CAGGTGTC,-0.277
6,CCTGCTCC,-0.302
7,AGGCTTAG,-0.104
8,TTAATAAA,0.432
9,AAAGTTAG,0.353
10,ATTATAGC,0.282
11,GAACTTAA,0.263
12,GTAATAAA,0.333
13,AAAGTTAT,0.36
14,AACTCTTA,0.21
15,GATATAGC,0.127
16,GAGACATC,-0.0544
17,ACGTAAAC,-0.0262
18,GAATTTCA,0.108
19,TAATATGA,0.354
20,GACTAGTC,-0.0899
21,CGTAATAG,0.173
22,CCAGTTAC,0.14
23,AATTAAAA,0.373
24,TAAATACA,0.35
25,ACCTAACA,-0.00971

row,Sequence,PBM 8-mer E-score
1,ACACATTA,0.355
2,CAGATATA,0.237
3,CTTGGACA,-0.17
4,CATTTACA,0.339
5,ATGCAGAA,0.0633
6,ACAGGTGC,-0.152
7,GCATATTA,0.278
8,CGGAGTAC,-0.128
9,AAATCCCC,-0.192
10,ATATTTAA,0.462
11,GATCTGAC,-0.0641
12,CGTGCGCC,-0.27
13,GATTAATA,0.446
14,AGCAGGCC,-0.328
15,GTAATAAC,0.297
16,CCCTGTTA,-0.0586
17,AAAAAAAA,0.271
18,CAGTTTAA,0.26
19,CGGAGACA,0.0514
20,AAATTTAT,0.384
21,AATACTAT,0.297
22,CATATTAA,0.418
23,TATAACAA,0.355
24,ATACTCGG,0.0138
25,ATTCAACG,0.0307

row,Sequence,PBM 8-mer E-score
1,CAATTTAG,0.2
2,ACAATTAA,0.347
3,TGTATAAA,0.258
4,GTTTTAAA,0.282
5,GGGTGCGA,-0.091
6,TCTTATAA,0.369
7,ATCATAAA,0.308
8,TAGGAAGA,0.048
9,AGAAATAA,0.37
10,TATACAAA,0.392
11,AACTAGTA,0.303
12,ACAAAATA,0.39
13,TAAACAGA,0.188
14,AATTAACA,0.333
15,AGCGTTCC,-0.129
16,CTAACTTA,0.379
17,AATAAGGT,0.224
18,CTTAATGA,0.0908
19,CTGAGCAA,-0.0891
20,AAGATTGG,0.154
21,GAGAATTA,0.23
22,CTAATTGA,0.11
23,GAATTAAC,0.256
24,AAGATAAT,0.287
25,AGCTGCAC,-0.122

row,Sequence,PBM 8-mer E-score
1,TATATACA,0.456
2,ATTTAAGG,0.101
3,ATCATTCC,-0.0603
4,ATAACTGA,0.246
5,ACTAAATA,0.31
6,ATAGAGAG,0.188
7,ATGTTAAT,0.39
8,TATATTCA,0.373
9,AACATCAT,0.171
10,CGATATAG,0.196
11,AAATAACT,0.375
12,CATATACG,0.143
13,CTTATTCA,0.194
14,GACTATAA,0.316
15,AATATTAC,0.372
16,ATTTATCA,0.301
17,ACGGTTTC,-0.215
18,ACACATTG,0.113
19,AAATTTGT,0.264
20,GTAGTATA,0.319
21,GTTGCATA,0.0505
22,ACAAAATG,0.0821
23,CATATTAC,0.294
24,GGATATAA,0.307
25,AGAATATG,0.277

row,Sequence,PBM 8-mer E-score
1,AATTATCA,0.325
2,AAATCTAC,-0.0273
3,AACCTGCT,-0.0689
4,CTGCATGC,-0.0882
5,ATATACAA,0.406
6,GCCGCTGA,-0.231
7,AATTATGG,0.285
8,CCTGAATA,0.0626
9,GAATAACA,0.2
10,GGTAATTA,0.286
11,ATTTAATA,0.411
12,TGTTAACA,0.33
13,ATCAATTA,0.319
14,ATAACTAT,0.388
15,AAGTTACG,0.231
16,GGATTTAA,0.283
17,AGAATTAG,0.00537
18,CTATAACC,0.155
19,CCGGGACC,-0.311
20,AAATAATA,0.428
21,CGGTTGCC,-0.279
22,CTAATTAG,0.35
23,TCGTTAAA,0.156
24,AATCCACA,0.139
25,CGAAAGTC,-0.0957

row,Sequence,PBM 8-mer E-score
1,AGGCACCT,-0.217
2,ATATTATG,0.411
3,TAATTAGA,0.353
4,GTTATAGA,0.222
5,GCAATCCA,-0.0685
6,AGGTCGCG,-0.202
7,GGACTCCC,-0.283
8,GCAATATA,0.414
9,AACTGTGG,-0.0417
10,GTGTTATA,0.32
11,AACTACCA,0.17
12,CGCGTCCC,-0.132
13,AAAAGTTC,0.277
14,CTATTAGC,0.136
15,CCCGGGGA,-0.299
16,CATGATAC,0.111
17,AATAGTCG,0.218
18,CATATCAC,0.15
19,TAAGGGCA,0.0358
20,CATCTCCG,-0.186
21,ACGGAAGG,-0.218
22,GTAATGAA,0.00633
23,ACTTTAAT,0.414
24,ATACCCAG,0.103
25,CCGCAGAC,-0.181

# From the supplement of paper PMC4466236
